# Screening results (PubChem BioAssay)
# EWS-Fli block: EWS/Fli-driven NR0B1 reporter inhibitors, primary screen, A673 cells, NR0B1 luciferase, luminescence, MLPCN library | 0.67% of 350,000 active | inhibition, % at 12.6 µM | viability-normalised;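 active = mean inhibition of at least 50% after viability correction, with every replicate also passing that limit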;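 also: firefly luciferase signal divided by Alamar Blue viability fluorescence both relative to DMSO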
# TWEAK Fn14 block: inhibitors of TWEAK-Fn14 signaling, primary screen, luciferase reporter cells, uHTS; TWEAK-stimulated Fn14 reporter cells, luciferase luminescence, 8 h; inhibition, % at 10 µM; AID 1159606, 2016; 2% of 360,000 active; in the data active = inhibition above about 50%
# LGR2 antag: inhibitors of bursicon-induced LGR2 CRE-luciferase signal, primary screen, cell-based, HEK293, CRE-luciferase reporter, bursicon stimulation; Drosophila bursicon receptor LGR2 (rickets); bursicon-stimulated, 4 h; inhibition, % at 9.99 µM; 0.35% of 380,000 active; AID 720647, 2013;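 active = drop in luminescence signal, shown as inhibition above about 50% in the replicate tests, limit read from the data, passing the limit was not always enough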;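 also: agonist challenge used bursicon conditioned medium at about half maximal strength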
# KKLEB tox: cytotoxicity in KKLEB CF airway cells, primary screen, cytotoxicity control for CF NF-kB inhibitor project, cell-based, uHTS, fluorescence assay plates; KKLEB CF airway cells viability, ATPlite luminescence, overnight; active compounds read low; cells stimulated with P. aeruginosa culture filtrate; AID 602141, 2011; activity change (cytotoxicity), % at 5 µM; 0.36% of 360,000 active;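 active = corrected activity change at or below -50% at 5 µM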
# TROY signal inh: inhibitors of TROY-driven NF-kB signaling, primary screen, Q293 LMP1-TROYcd cells, NF-kB luciferase, uHTS. Q293 LMP1-TROYcd NF-kB luciferase reporter, 4 h. inhibition, % at 10 µM. 0.98% of 360,000 active. AID 1347056, 2019;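 active = compounds whose plate-normalised and pattern-corrected inhibition of the luciferase reporter signal at the single screening dose is 50% or more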
# CF NFkB block: inhibitors of PAF-induced NF-kB signaling, primary screen, cell-based, GFP fluorescence, uHTS. KKLEB NF-kB-GFP reporter, GFP fluorescence overnight. 0.86% of 360,000 active. inhibition, % at 5 µM;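 active = at least 50% inhibition at 5 µM, scaled per plate between neutral and stimulator controls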;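 also: PAF is a Pseudomonas aeruginosa culture filtrate used as stimulus; plate controls were PAF-stimulated DMSO wells for no effect and unstimulated DMSO wells for full effect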
# * marks the source's active call; other numbers are inactive results; ? = inconclusive; nt = not tested or not shown. An excerpt weighted towards active compounds, which were near 2.6% of everything screened.
SMILES,EWS-Fli block,TWEAK Fn14 block,LGR2 antag,KKLEB tox,TROY signal inh,CF NFkB block
Cc1nc(NCCc2cnc[nH]2)c2oc3ccccc3c2n1,-7,-11,5,-7,-9,-17
O=C(/C=C/c1cn(-c2ccccc2)nc1-c1cccnc1)N1CCCC1,-13,23,4,8,44,-1
CN1c2ccc(C#Cc3ccc(F)cc3)cc2[C@@H]2[C@@H](CCN2C(=O)CN2CCOCC2)[C@H]1CO,-1,nt,-7,nt,nt,nt
COc1cc(-c2cc(NC=O)c3ncc(-c4ccccc4)n3c2)cc(OC)c1OC,12,25,-14,-14,2,3
Cc1ccc2nc(-c3ccc(NC(=O)COC(=O)c4ccc(Br)o4)cc3)sc2c1,nt,59*,?,-15,7,-12
COc1ccc(/C=N/NC(=O)c2cccnc2)cc1CSc1nc2ccccc2s1,nt,52*,18,-17,50*,-4
CN=c1scc(C)n1/N=C/c1ccc(O)cc1,nt,-7,nt,3,59*,6
CC(C)NC(=O)N(C)C[C@@H]1Oc2ccc(NC(=O)Nc3cccc4ccccc34)cc2C(=O)N([C@@H](C)CO)C[C@H]1C,-7,nt,-14,nt,nt,nt
N#Cc1c(-c2cccs2)nc(SCc2ccc(Cl)cc2)[nH]c1=O,-1,14,-12,-1,74*,9
Cc1ccc(S(=O)(=O)Nc2cc(-c3nn(C)c(=O)c4ccccc34)ccc2N2CCOCC2)cc1,nt,43,-28,-14,28,-45
Cc1[nH]n(-c2ccccc2)c(=O)c1N=Nc1ccc2c(c1)OCCO2,-90,-14,-71,-1,-44,-2
O=C(NC1CCCC1)[C@H]1[C@H](CO)[C@H]2Cn3c(ccc(-c4ccncc4)c3=O)[C@H]2N1CC1CC1,-1,nt,-4,nt,nt,nt
COc1ccc(S(=O)(=O)N(C)C[C@@H]2Oc3ccc(NC(=O)Cc4cn(C)c5ccccc45)cc3CC(=O)N([C@H](C)CO)C[C@H]2C)cc1,1,nt,-3,nt,nt,nt
CN1CCN(c2nc(-c3ccccc3)nc(-c3ccccc3)c2C#N)CC1,4,1,-17,-14,-11,11
Cc1oc2ccc(O)c(CN3CCOCC3)c2c1C(=O)c1ccc(Cl)cc1,nt,16,nt,-11,6,31
O=S(=O)(NC(=S)c1ccccc1)c1ccccc1,-6,-20,nt,1,1,-16
C[C@@H]1CN([C@@H](C)CO)C(=O)c2cc(NC(=O)CCC(F)(F)F)ccc2O[C@H]1CN(C)C(=O)Nc1cccc2ccccc12,0,nt,3,nt,nt,nt
O=C(O)CCCCCN1C(=O)/C(=C\c2cn(-c3ccccc3)nc2-c2cccs2)SC1=S,4,-8,?,-31,37,59*
C[C@H](CO)N1C[C@H](C)[C@@H](CN(C)CC2CCOCC2)Oc2cc(C3=CCCC3)ccc2S1(=O)=O,11,nt,1,nt,nt,nt
CCOc1ccc(OCc2ccc(C(=O)O)o2)cc1,nt,52*,nt,-5,-49,8
CCNC(=S)N(Cc1cccs1)Cc1cc2cc(OCC)ccc2[nH]c1=O,nt,76*,4,4,-17,-7
O=C1CC(=O)C(n2cncn2)C(c2ccc(Cl)cc2Cl)C1 (stereo unspecified),nt,64*,nt,1,-1,2
COCC(=O)Nc1ccc2c(c1)[C@@H]1C[C@@H](CC(=O)NCc3ccccc3)O[C@H](CO)[C@@H]1O2,-6,nt,1,nt,nt,nt
COc1ccc(NC(=O)c2nc(C)c(C3(C)CC(c4cccnc4)=NO3)s2)cc1 (stereo unspecified),68*,4,6,-1,28,-2
C[C@@H]1CCCCO[C@H](CN(C)Cc2ccccc2)[C@@H](C)CN([C@H](C)CO)C(=O)c2cc(NC(=O)CCCN(C)C)ccc2O1,6,nt,1,nt,nt,nt
SMILES,EWS-Fli block,TWEAK Fn14 block,LGR2 antag,KKLEB tox,TROY signal inh,CF NFkB block
Cc1cc(C)cc(CC(Cc2nc3ccccc3[nH]2)c2nc3ccccc3[nH]2)c1 (stereo unspecified),nt,56*,nt,-18,52*,-4
Cc1noc(C)c1NC(=O)Nc1cccc2c1O[C@H](CN(C)CC1CCCCC1)[C@@H](C)CN([C@@H](C)CO)C2=O,-10,nt,-23,nt,nt,nt
C/C(=N\Nc1ncc(Cl)cc1Cl)c1ccc(N2CCOCC2)cc1,-28,62*,-32,11,55*,4
CNC(=O)Nc1ccccc1C(=O)NCc1ccccc1,nt,62*,nt,17,-7,-35
CCC(=O)N(C)C[C@H]1Oc2cc(C#C[C@@H](C)O)ccc2S(=O)(=O)N([C@@H](C)CO)C[C@@H]1C,14,nt,-29,nt,nt,nt
CCCC(=O)N1C[C@H]2[C@@H](c3ccccc31)[C@@H](CO)N2C(=O)Nc1ccccc1,10,nt,-4,nt,nt,nt
Cc1ccc(C(=O)Nc2ncc(Cc3ccccc3)s2)o1,nt,66*,nt,-14,-5,-9
O=C1C=CC(=Nc2ccc3c(c2)Cc2cc(F)ccc2-3)O1,-25,56*,nt,-2,11,-31
CCC(=O)N(C)C[C@H]1Oc2cc(-c3ccc(C#N)cc3)ccc2S(=O)(=O)N([C@H](C)CO)C[C@@H]1C,-15,nt,14,nt,nt,nt
CCN(CCO)c1ccc(N=Nc2cc(C)[nH]n2)cc1,64*,91*,92*,-14,69*,1
Cc1ccc(S(=O)(=O)N(C)C[C@@H]2Oc3c(NS(=O)(=O)c4cccs4)cccc3C(=O)N([C@H](C)CO)C[C@@H]2C)cc1,-4,nt,-7,nt,nt,nt
CCCOC(=O)Cn1c(=O)c2cc3c(=O)n(CC(=O)OCCC)c(=O)c3cc2c1=O,nt,12,nt,7,62*,-5
CCN(CC)CCCNc1ccc(-c2nnc(-c3ccc(OCC(C)C)cc3)o2)cn1,61*,-71,11,-19,-21,3
COc1ccc(CNC(=O)c2noc3c2CCCCC3)cc1,nt,-29,-26,3,-45,7
CC(C)c1nc(=S)n(-c2ccccc2)[nH]1,nt,22,nt,-2,68*,9
Oc1cc2c(cc1O)C(c1ccccc1)CNCC2 (stereo unspecified),6,-9,-7,-58*,-3,19
Cc1noc(C)c1NC(=O)N(C)C[C@@H]1OCCCC[C@@H](C)Oc2ccc(NC(=O)CCC(F)(F)F)cc2C(=O)N([C@H](C)CO)C[C@@H]1C,-18,nt,6,nt,nt,nt
CC(=O)Nc1ccc(NC(=O)C(F)(F)F)cc1,nt,-4,nt,-2,2,7
